Coupling enz – counter-screen for Giardia aldolase inhibitors: coupling enzyme system. coupling enzyme system counterscreen, AmpLite Red fluorescence. activity change, negative = inhibition, % at 58.2 µM, hits read low. 290,000 tested, 0.67% active. AID 2472; in the data active means activity change below about -30%
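First, compound is pin-transferred into glyceraldehyde-3-phosphate coupling-enzyme reagent at 57.5 uM final and held 10 min at RT. Next, substrate, coupling system and AmpLite Red are added. After 20 min RT, fluorescence (525/598 nm) is read.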
Tau FP inhib – tau fibrillization inhibition (FP) | P10636 | K18 P301L tau heparin fibrillization, Alexa594 FP, 6 h | Potency, µM (doses to about 57.7 µM), inactives show top-dose activity, negative = inhibition, actives largely listed as inhibitors | 280,000 tested, 0.39% active | AID 1468; further: potency means the concentration at half of the fitted maximal effect; nearly all actives have a fitted effect of over 55% in size
Target sequence (P10636 561-689 P618L limits assumed): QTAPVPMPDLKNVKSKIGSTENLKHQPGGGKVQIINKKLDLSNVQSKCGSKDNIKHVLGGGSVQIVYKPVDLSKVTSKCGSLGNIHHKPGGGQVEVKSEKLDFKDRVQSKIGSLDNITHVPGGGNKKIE
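Heparin (20 uM) drove fibril formation of recombinant tau K18 P301L, 15 uM unlabeled with 0.24 uM Alexa 594 label, for 6 hr at 37 C in 100 mM sodium acetate pH 7. Fluorescence polarization (555/632 nm) read 1 hr after 30 uM ThT.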
Tau fibril ThT – blocks human tau fibril formation measured by thioflavin T. recombinant tau K18 P301L, heparin-induced fibrillization, ThT fluorescence. Potency, µM (highest dose often 57.4 µM), without a hit: at the highest dose activity, negative = inhibition, most hits filed as inhibitors. 270,000 tested, 2.1% active. AID 1460; further: potency means the concentration at half of the fitted maximal effect; nearly all actives have a fitted effect of over 55% in size
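Heparin-induced fibrillization of the P301L-mutant K18 repeat-domain fragment of human tau was followed by ThT binding in quantitative high-throughput format.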
Sfp PPTase inh – blocks B. subtilis Sfp PPTase activity | AID 1490 | Potency, µM, for inactives: largest response in the series, negative = inhibition, usual class: inhibitors | Biochemical Sfp PPTase activity, qHTS | Q9F4F7 | 310,000 tested, 3.5% active;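 further: the enzyme is Sfp with the accession as filed and its product quenches rhodamine fluorescence; potency means the concentration at half of the fitted maximal effect; 0% = enzyme reaction without inhibitor and -100% = no enzyme wells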
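Fluorescence-quenching assay: 15 nM Sfp-PPTase preincubated 15 min at room temperature with compound, then 5 uM rhodamine-CoA and 12.5 uM BHQ-2-labelled YbbR peptide added. Fluorescence (ex 525/em 598 nm) read at start and after 30 min; difference gives rate.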
Tau fluor cs – counter-screen for tau fibril formation inhibitors; tau K18 P301L Alexa594 fluorescence, heparin fibrillization; Potency, µM (titrated, usually from 57.7 µM), for inactives: top-dose activity change, negative = decrease; 280,000 tested, 0.93% active; AID 1463; further: potency means the concentration at half of the fitted maximal effect; nearly all actives have a fitted effect of over 55% in size
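Human tau K18 P301L (15 uM unlabeled, 0.24 uM Alexa 594-labeled) in 100 mM sodium acetate pH 7 with 20 uM heparin, 6 hr at 37 C. ThT 30 uM added, 1 hr ambient; Alexa 594 FP and total fluorescence read at 555/632 nm.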
G9a block – inhibitors of human histone lysine methyltransferase G9a; Q96KQ7; G9a H3K9 monomethylation, AlphaScreen, 2 h; Potency, µM (top dose mostly 102 µM), without a hit: at the highest dose activity, negative = inhibition, hits mostly inhibitors; AID 504332; 350,000 tested, 8.8% active; further: potency means the concentration at half of the fitted maximal effect; nearly all actives have a fitted effect of over 75% in size
Target sequence (Q96KQ7 913-1193 limits assumed): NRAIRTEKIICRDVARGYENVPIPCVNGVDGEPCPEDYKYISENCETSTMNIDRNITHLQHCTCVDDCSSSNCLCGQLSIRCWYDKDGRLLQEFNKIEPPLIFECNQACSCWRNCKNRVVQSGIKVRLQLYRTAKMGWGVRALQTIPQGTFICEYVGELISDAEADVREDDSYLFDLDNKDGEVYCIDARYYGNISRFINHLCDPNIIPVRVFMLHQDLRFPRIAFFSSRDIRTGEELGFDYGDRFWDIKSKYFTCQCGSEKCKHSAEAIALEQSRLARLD
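Readings reflect AlphaScreen signal from monomethyl-H3K9 antibody detection. HMT at 20 nM; substrate b-H3K9 500 nM; cofactor SAM 20 uM; 2 h RT reaction; compounds tested as titrations in qHTS with 15 min preincubation.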
The depositor's hits bear a star; [ ] = another dose, or the depositor's remark. Rows were chosen to be rich in hits. Some 11% of all compounds tested hit in one or more screens of this group. Unless noted, the call rests on the fitted dose curve; in most records, active means well fitted curve in the direction sought with a large enough effect; inconclusive means small, poorly fitted or top-dose-only effect, or another doubt; inactive means no such curve, though single readings can be large; an effect the other way counts as inactive or inconclusive. Unless noted, on the % scale 0 is the no-effect control and ±100 the full control effect.

Screening CCOC(=O)c1cnc2ccc(OCC)cc2c1N1CCN(C)CC1 returned Coupling enz -39*, Tau FP inhib -6%, Tau fibril ThT -13%, Sfp PPTase inh -10%, Tau fluor cs -9% and G9a block -19%.
`CCOc1cc(C(=O)Nc2ccc(C)cc2C)ccc1OCC(=O)N1CCCCC1` gave Coupling enz 2, Tau FP inhib 1%, Tau fibril ThT -18%, Sfp PPTase inh 7%, Tau fluor cs -7% and G9a block 3%[59 µM].
CCC(=O)N1CCc2nc(-c3ccccc3)sc2C1 was read as Coupling enz 0, Sfp PPTase inh 8% and G9a block -36%.
`CCOC1=NN(c2ccc(Cl)cc2)C(=O)/C1=C\N(C)C` gave Coupling enz 7, Tau FP inhib 9%, Tau fibril ThT -4%, Sfp PPTase inh 21%, Tau fluor cs -2% and G9a block 56µM*.
For Cc1nn(CCC(N)=S)c2nc(-c3cccs3)cc(C(F)(F)F)c12 the results were Coupling enz 1, Tau FP inhib -15%, Tau fibril ThT inconclusive, Sfp PPTase inh 22µM*, Tau fluor cs inconclusive and G9a block 10µM*.
Screening COc1cccc(C2Nc3ccccc3C(=O)N2O)c1O (centres undefined) returned Coupling enz -4, Tau FP inhib -3%, Tau fibril ThT -11%, Sfp PPTase inh 1%, Tau fluor cs -10% and G9a block 10%[59 µM].
Screening CSc1cccc(NC(=O)C2CCN(S(=O)(=O)c3ccc4[nH]c5c(c4c3)CCCCC5)CC2)c1 returned Tau FP inhib -5%, Tau fibril ThT 6%, Tau fluor cs inconclusive and G9a block -9%[59 µM].
Screening CCCCC/C=C\C/C=C\C/C=C\CCCCC(=O)NCCCC(=O)O returned Coupling enz 3, Tau FP inhib -3%, Tau fibril ThT -11%, Sfp PPTase inh 26% and Tau fluor cs -15%.
For CN(C)c1ccc(/C=C/C(=O)c2ccccc2)cc1[N+](=O)[O-] the results were Coupling enz -2, Tau FP inhib 4%, Tau fibril ThT 10µM*, Sfp PPTase inh -15%, Tau fluor cs inconclusive and G9a block inconclusive.
For Cc1ccc(C(=O)c2ccc([N+](=O)[O-])cc2)cc1 the results were Coupling enz 0, Tau FP inhib 2%, Tau fibril ThT -7%, Sfp PPTase inh 3%, Tau fluor cs -12% and G9a block inconclusive.
For CCOC(=O)c1cc2sc(C)cc2n1CCCN1C(=O)c2ccccc2C1=O the results were Coupling enz -4, Tau FP inhib -5%, Tau fibril ThT -12%, Sfp PPTase inh -2%, Tau fluor cs -24% and G9a block -5%[59 µM].
CCCCCOC(=O)C(C)c1c(C)[nH]c(=S)[nH]c1=O (centres undefined) was read as Coupling enz 0, Tau FP inhib 2%, Tau fibril ThT -13%, Sfp PPTase inh 11%, Tau fluor cs -5% and G9a block 71µM*.
CC(=O)C1=C(O)C(=O)N(c2ccc(O)cc2)C1c1ccccc1[N+](=O)[O-] (centres undefined) was read as Coupling enz -1, Sfp PPTase inh 35µM* and G9a block 14µM*.
For Cc1nc2ccn(Cc3ccco3)c(=O)c2cc1C(=O)NCc1ccccc1 the results were Tau FP inhib -2%, Tau fibril ThT 5%, Tau fluor cs 8% and G9a block 30%[59 µM].

High-throughput results as filed in PubChem BioAssay.
